In assay [1] the target is Calcium and integrin-binding protein 1 (Homo sapiens) (UniProt Q99828). Kind of assay: Primary qHTS for Identification of Calcium Integrin Binding Protein 1 (CIB1) Competitor (AID 1508620).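 Also: GST tagged CIB1 binding a fluorescein labelled alphaIIb integrin peptide tracer; top concentration of the series differs between compounds.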 The note with it: CIB1-GST / FITC-alphaIIb peptide fluorescence polarization; series mostly up to 57.7 µM. Summed up:
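Fluorescence polarization competition: GST-tagged CIB1 (1 uM final) preincubated with compound 15 min at room temperature, then FITC-labelled alphaIIb peptide (100 nM final) added. After 15 min at room temperature, polarization read at Ex 480/Em 540.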
On the technique in general: qHTS replaces the single test concentration by a dilution series.

The target of assay [2] is Cytochrome P450 2D6 (Homo sapiens) (UniProt P10635). The assay is described as follows: Cytochrome P450 family 2 subfamily D member 6 (CYP2D6) small molecule antagonists: luciferase biochemical (cell-free) qHTS assay (AID 1645840; active = well fitted curve in the direction sought with a large enough effect in the repeat runs; an effect the other way counts as inactive or inconclusive; also: nearly all actives have a fitted effect of over 55% in size; also: potency is read from the fitted curve at half-maximal effect). The conditions noted are these: P450-Glo CYP2D6 enzyme, luciferin luminescence, 1 h; series mostly up to 57.4 µM. Put shortly: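 P450-Glo CYP2D6 system: proluciferin substrate converted by enzyme to luciferin, read by luminescence proportional to activity. Enzyme-substrate mix with compound 10 min at room temperature, then NADPH regeneration 1 h before detection reagent.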
Chain of Cytochrome P450 2D6 (Homo sapiens) (P10635 whole entry, looked up): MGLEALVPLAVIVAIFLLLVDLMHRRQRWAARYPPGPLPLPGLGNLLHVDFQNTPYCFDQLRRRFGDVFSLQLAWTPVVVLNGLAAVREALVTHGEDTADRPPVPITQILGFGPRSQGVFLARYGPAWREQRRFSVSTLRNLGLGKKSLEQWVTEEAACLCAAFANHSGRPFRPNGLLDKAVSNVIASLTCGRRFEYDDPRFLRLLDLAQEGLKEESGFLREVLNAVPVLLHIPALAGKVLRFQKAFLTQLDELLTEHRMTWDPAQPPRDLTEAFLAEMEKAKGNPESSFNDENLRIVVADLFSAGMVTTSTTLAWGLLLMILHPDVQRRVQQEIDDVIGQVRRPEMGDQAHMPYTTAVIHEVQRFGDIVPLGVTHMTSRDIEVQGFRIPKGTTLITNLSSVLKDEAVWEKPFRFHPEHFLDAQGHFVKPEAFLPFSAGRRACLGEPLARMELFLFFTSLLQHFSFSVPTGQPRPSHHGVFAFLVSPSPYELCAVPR

Assay [3] has as its target Cytochrome P450 2C9 (Homo sapiens) (UniProt P11712). Kind of assay: Cytochrome P450 family 2 subfamily C member 9 (CYP2C9) small molecule antagonists: luciferase biochemical (cell-free) qHTS assay (AID 1645842; active = well fitted curve in the direction sought with a large enough effect in the repeat runs; an effect the other way counts as inactive or inconclusive; also: nearly all actives have a fitted effect of over 55% in size; also: potency is read from the fitted curve at half-maximal effect). The note with it: P450-Glo CYP2C9 enzyme assay, luciferin luminescence; series mostly up to 57.4 µM. Put shortly:
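P450-Glo CYP2C9 system: proluciferin substrate with enzyme in mix containing 0.4% BSA, 10 min at room temperature, then NADPH regeneration solution added and incubated 1 h at 37C. Detection reagent stopped reaction; luminescence read after 20 min as RLU.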

Assay [4] in a line: Primary qHTS for inhibitors of nuclear receptor binding SET domain protein 2 (NSD2) in an isogenic RCH-ACV NSD2 p.E1099K mutant (9B) (AID 1645876). Also: nearly all actives have a fitted effect of over 70% in size. The conditions noted are these: RCH-ACV NSD2 E1099K (9B) viability, CellTiter-Glo, 72 h; series mostly up to 44.9 µM.
The nature of assay [5]: Primary qHTS for inhibitors of nuclear receptor binding SET domain protein 2 (NSD2) in an RCH-ACV wild type WT cells (2C) (AID 1645877). Also: nearly all actives have a fitted effect of over 70% in size. The note with it: RCH-ACV (leukaemia line) NSD2 WT (2C) viability, CellTiter-Glo, 72 h; series mostly up to 44.9 µM.

Records with an inconclusive call do not appear. Calls of active or inactive are those of the source. Unless noted, calls follow the shape of the dose curve; as a rule, active = well fitted curve in the direction sought with a large enough effect; inconclusive = small, poorly fitted or top-dose-only effect, or another doubt; inactive = no such curve, though single readings can be large; an effect the other way counts as inactive or inconclusive.

Chain of Calcium and integrin-binding protein 1 (Homo sapiens) (Q99828 whole entry, looked up): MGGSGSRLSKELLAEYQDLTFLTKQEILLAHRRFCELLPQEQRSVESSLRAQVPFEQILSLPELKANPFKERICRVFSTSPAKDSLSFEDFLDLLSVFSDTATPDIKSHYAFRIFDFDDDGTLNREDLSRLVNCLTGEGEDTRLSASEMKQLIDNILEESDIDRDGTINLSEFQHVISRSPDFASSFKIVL
Chain of Cytochrome P450 2C9 (Homo sapiens) (P11712 whole entry, looked up): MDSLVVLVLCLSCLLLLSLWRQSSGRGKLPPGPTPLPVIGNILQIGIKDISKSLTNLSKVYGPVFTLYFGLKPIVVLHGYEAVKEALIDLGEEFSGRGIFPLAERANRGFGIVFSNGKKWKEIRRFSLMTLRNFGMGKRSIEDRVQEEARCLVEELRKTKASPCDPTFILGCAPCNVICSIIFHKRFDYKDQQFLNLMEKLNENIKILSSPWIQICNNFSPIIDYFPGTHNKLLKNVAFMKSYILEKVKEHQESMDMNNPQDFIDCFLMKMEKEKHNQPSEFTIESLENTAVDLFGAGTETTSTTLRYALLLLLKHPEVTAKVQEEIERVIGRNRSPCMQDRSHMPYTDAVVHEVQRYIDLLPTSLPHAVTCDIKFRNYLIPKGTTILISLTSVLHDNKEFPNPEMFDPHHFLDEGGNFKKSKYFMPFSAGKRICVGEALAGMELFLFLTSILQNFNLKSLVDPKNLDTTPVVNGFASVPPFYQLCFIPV

For the molecule `Cc1nc2cc(-c3cc(F)cc(C#N)c3)ccc2s1`, the Potency result in assay [1], in assay [2], in assay [4] and in assay [5] was “inactive” each time. Further, the Potency in assay [3] is 10.7 µM (active).
Turning to `Cn1cc(CCn2cnc(-c3cnn(C)c3)c2-c2ccc(C#N)cc2)cn1`, the Potency result in assay [1], in assay [2], in assay [3], in assay [4] and in assay [5] was “inactive” throughout.
Turning to `Cc1ccccc1-c1cc(N2CCN(C)CC2)ncc1N(C)C(=O)C(C)(C)c1cc(C(F)(F)F)cc(C(F)(F)F)c1`, the Potency result in assay [1], in assay [4] and in assay [5] was “inactive” each time. For the same molecule, the Potency in assay [2] was 15.1 µM (active); in assay [3], 16.9 µM (active).
For `C[C@@H](c1ccccc1)N(C(N)=NC#N)c1cccc2ncccc12`, the Potency result in assay [1], in assay [2], in assay [4] and in assay [5] was “inactive” throughout. For the same molecule, in assay [3], the Potency was 10.7 µM (active).
In the case of `Nc1nc(COC(=O)c2ccc([N+](=O)[O-])cc2)nc(Nc2ccccc2)n1`, the Potency result in assay [1], in assay [2], in assay [4] and in assay [5] was “inactive” each time. The Potency in assay [3] was 21.3 µM (active).
Regarding `CN[C@H](CNC(=O)N1CCC[C@@H]([C@@H](OCCNC(=O)OC)c2cccc(Cl)c2)C1)C[C@H]1CCCOC1`, the Potency result in assay [1], in assay [3], in assay [4] and in assay [5] was “inactive” throughout. The Potency in assay [2] was 19 µM (active).

(Values after PubChem BioAssay (NCATS).)
